Compound activity: PubChem BioAssay, Sanford-Burnham Center for Chemical Genomics
CRFR2-BP ag: CRF-BP/CRF-R2 complex agonism; HEK293 CRF-R2/CRF-BP, calcium dye fluorescence (FLIPR); percent of saturating CRF peptide response; activation, % at 13.2 µM; hit rate 0.46% among 350,000;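 active = activation of at least 50%, plus an integration ratio under a set limit after plate pattern correction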;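 also: plate controls were neutral control wells without compound for no effect and CRF at EC100 for full effect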
FAS TE block: blocks the thioesterase domain of human fatty acid synthase; inhibition, % at 15 µM; P49327; recombinant FAS-TE, OMFH fluorogenic substrate, fluorescence endpoint; hit rate 0.67% among 360,000;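 active = compounds whose normalised, plate-corrected inhibition of enzyme fluorescence in the single-dose primary screen is 50% or more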;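 also: 0% = DMSO with enzyme and 100% = substrate without enzyme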
PfGluPho inh: PfG6PD (Plasmodium falciparum) enzyme inhibition; PfGluPho enzyme, NADPH resazurin-diaphorase fluorescence; AID 504690; inhibition, % at 20 µM; hit rate 0.78% among 350,000;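 active = inhibition reaching at least a set limit at 20 µM in the primary screen, cut at about 59% in these data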;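 also: 0% = DMSO wells with substrate and 100% = DMSO wells lacking glucose-6-phosphate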
aDG glyco up: alpha-DG glycosylation activation. Pro5-aDG cells, alpha-DG glycosylation AlphaScreen (IIH6); 0% Pro5, 100% B10-LARGE cell signal. activation, % at 10 µM. hit rate 0.22% among 360,000;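 active = activation of at least 8% versus controls, or a plate z-score of at least 8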;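 also: Pro5 are CHO cells carrying HIG-tagged alpha-DG that lacks glycosylation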
CRFBP-R2 block: CRF-BP/CRF-R2 complex antagonism; inhibition, % at 11.8 µM; AID 588475; hit rate 0.59% among 350,000; HEK293 CRF-R2/CRF-BP, CRF-induced calcium fluorescence;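 active = inhibition of the ligand-induced calcium signal above about 50% at the single tested concentration, limit read from the data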
H9c2 protect: modulators protecting cardiomyocytes from myocardial damage | protection from H2O2 cell death, % at 20 µM | hit rate 0.63% among 360,000 | H9c2 cardiomyocytes, H2O2 injury protection, ATPLite, 2 h | AID 588492;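 active = compounds giving at least 50% protection of heart cells from peroxide-induced death in the single-dose screen, raw or plate-pattern-corrected value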;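 also: 0% = DMSO wells with peroxide and 100% = DMSO wells without peroxide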
The depositor's hits bear a star; . = no result shown. An excerpt weighted towards active compounds, which were near 3.2% of everything screened.

SMILES	CRFR2-BP ag	FAS TE block	PfGluPho inh	aDG glyco up	CRFBP-R2 block	H9c2 protect
CCOC(=O)[C@]12CCC=C1N(Cc1ccco1)C(=O)[C@H](CC(=O)NCc1ccccc1)C2	.	-6	.	0	.	.
C=CCn1c(SCC(=O)Nc2c(C)cccc2C)nnc1-c1cnccn1	-1	-12	-4	0	-18	3
COc1cccc(NC(=O)COC(=O)CNC(=O)C2CCCCC2)c1	0	-5	-5	0	-5	5
O=C(NCc1ccc(F)cc1)C(=O)NCC1OCCN1C(=O)c1ccc(Cl)cc1 (stereo unspecified)	-5	2	0	0	60*	3
COc1ccc(NC(=O)CSc2nnc(NC(C)=O)s2)c([N+](=O)[O-])c1	0	-6	-14	0	-6	14
Cc1nn(-c2ccccc2)c(NC(=O)c2cccs2)c(-c2ccccc2Cl)c1=O	3	-3	-6	0	111*	-2
COc1cc(/C=C2/CC/C(=C/c3ccc(O)c(OC)c3)C2=O)ccc1O	167*	-5	28	0	-132	70*
O=C1S/C(=C/c2ccccc2F)C(=O)N1CCN=C1NS(=O)(=O)c2ccccc21	-3	8	-5	0	-17	-13
CCOC(=O)c1ccc(-n2c(=S)sc3c(=O)[nH]c(C)nc32)cc1	1	-21	66*	0	-1	3
O=C(CCN1CCCC1=O)NC1CCCc2c1cnn2-c1ccccc1F (stereo unspecified)	21	-3	-3	0	54*	3
COC1=C/C(=C/c2c(N)n3cc(C)sc3nc2=O)C=CC1=O	61*	-14	17	0	-70	3
CCOC(=O)C1(CCOC)CCN(C(=O)c2ccc(CSC)o2)CC1	0	-4	4	0	2	0
O=C(NC1CCCCC1)c1nc(-c2c(F)cccc2F)oc1-c1ccccc1	.	.	.	0	.	.
O=C(/C=C/c1ccc(N2CCC(c3ccccc3)=N2)cc1)c1ccccc1	311*	.	8	.	-284	.
CC(=O)OC[C@H]1O[C@@H](Oc2cc3ccc(=O)oc3cc2OC(C)=O)[C@H](OC(C)=O)[C@@H](OC(C)=O)[C@@H]1OC(C)=O	0	-6	9	0	6	15
Cc1ccc(S(=O)(=O)N2CCOCC2)cc1C(=O)Nc1nc(-c2ccccn2)cs1	0	3	47	2	-5	54*
Cc1cccc(C2=NN(c3ccc(Br)cc3)[C@@H](C(=O)N3CCOC3=O)[C@@H]2c2ccccc2)c1	3	72*	14	0	15	5
COc1ccc(CC(=O)O/N=C(\N)c2cccc([N+](=O)[O-])c2)cc1	-3	40	7	0	67*	-6
S=C(NCCc1ccccc1)Nc1cccc2cnccc12	-6	0	15	9.0*	13	-20
CC1CN2C(c3ccc([N+](=O)[O-])cc3)=CSC2=N1 (stereo unspecified)	-1	-40	41	0	2	-4
COc1cccc(OC)c1-c1nn2c(-c3ccco3)nnc2s1	0	-8	14	0	-28	54*
COCCNC(=S)N1CCc2cc(OC)c(OC)cc2C1COc1ccc(C(C)C)cc1 (stereo unspecified)	-2	26	25	0	50*	2
COc1ccc(C2CC(=O)N3CN(c4ccc(C)c(Cl)c4)CSC3=C2C#N)cc1 (stereo unspecified)	0	20	70*	0	2	7
O=C(Nc1ccc(OCc2ccccc2)cc1)Nc1ccccc1C(=O)NCCCN1CCOCC1	-2	5	0	0	30	3
COc1ccc(NC(=O)c2ccccc2NC(=O)c2ccco2)c(OC)c1	-2	4	-9	0	-7	8
O=C(CC1CC1)N[C@@H]1CC[C@@H](CCNS(=O)(=O)c2ccc(F)cc2)O[C@@H]1CO	.	.	.	0	.	.
CC(=O)NCCn1c(SCc2cc(F)ccc2F)nc2ccccc2c1=O	-2	0	2	0	-4	9
CN(Cc1nc2ccccc2c(=O)[nH]1)C(=O)c1cccc(S(=O)(=O)N2CCCC2)c1	0	-2	3	0	2	40
COc1ccc(N2C(=O)C(Cl)=C(Oc3cccc(OC)c3)C2=O)cc1	3	52*	51	0	13	-28
Cc1c(O)ccc(/C=N/Nc2ncccc2[N+](=O)[O-])c1O	0	0	-26	5.8*	6	15
